Screens: PubChem, Johns Hopkins Ion Channel Center
Sampled rows, rich in hits. Any-hit rate of the full collection: about 1.6%.
KCNQ2 block: inhibitors of rat KCNQ2 potassium channel | O88943 | actives 1.1% (n = 310,000) | B-score at 10 µM | CHO-K1 KCNQ2, FluxOR thallium flux, 20 min; active compounds read low;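 active means fluorescence ratio B-score at most minus 3 library SDs, with starting brightness B-score within 2 library SDs, cut at about -5.5 in these data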
KCNQ2 enhance: potentiators of rat KCNQ2 potassium channel. B-score at 10 µM. AID 2239. actives 0.54% (n = 310,000). O88943. CHO-K1 KCNQ2, FluxOR thallium flux fluorescence; active compounds read high;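 active means fluorescence ratio B-score at least 3 SD of library B-scores, with initial fluorescence B-score within 3 of them, cut at about 5.3 in these data; same plate scores as AID 2156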;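 further: B-score of peak minus minimum over baseline fluorescence ratio after K+ and Tl+ stimulus; positive B-score means potentiation of KCNQ2 with more thallium influx and brighter signal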
KCNQ2 inh conf: confirmation of rat KCNQ2 potassium channel inhibitors; shares compounds with KCNQ2 block; actives 57% (n = 1,000); AID 493025; KCNQ2-expressing cells, thallium flux, inhibition; active compounds read low; activity change, negative = inhibition, % at 10 µM;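 further: 0% = vehicle wells and values are ratio percent relative to vehicle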
KCNQ1 spec: selectivity of KCNQ2 inhibitors against human KCNQ1; actives 15% (n = 1,000); KCNQ1-expressing cells, FluxOR thallium flux fluorescence; active compounds read low; shares compounds with KCNQ2 block; activity change, negative = inhibition, % at 10 µM;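 active means activity change at least 3 SD of negative controls below their mean in both duplicate wells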;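 further: CHO cells stably transfected with KCNQ1 and depolarized by potassium stimulus; peak minus minimum fluorescence over baseline after thallium addition; 0% = vehicle negative control and -100% = blank without thallium stimulus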
CHO Tl ctr: activity in parental CHO cells lacking KCNQ2; shares compounds with KCNQ2 block; thallium flux counter-screen; active compounds read low; activity change, % at 10 µM; actives 14% (n = 1,000); AID 493029;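 further: 0% = vehicle negative controls with stimulus buffer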
KCNQ2 patch conf: blocks rat KCNQ2 current in automated patch clamp. shares compounds with KCNQ2 block. KCNQ2-expressing cells. calls only at 10 µM. actives 49% (n = 550)
The depositor's hits bear a star. Unless noted, how the calls were made is not given here.

CCOc1cc(/C=C2/NC(=O)NC2=O)cc(Br)c1OCc1ccc(C(=O)O)cc1 was read as KCNQ2 block inactive and KCNQ2 enhance 0.57.
`N#Cc1c(NC2CCCCC2)nc(-c2ccco2)c2c1CCCC2` gave KCNQ2 block -7*, KCNQ2 enhance -7, KCNQ2 inh conf -34%*, KCNQ1 spec inactive, CHO Tl ctr inactive and KCNQ2 patch conf inactive.
`CC1CN(C(=O)c2ccc(COc3ccc4ccccc4c3)o2)CC(C)O1` (configuration not stated) gave KCNQ2 block -10*, KCNQ2 enhance -10, KCNQ2 inh conf inactive, KCNQ1 spec inactive and CHO Tl ctr inactive.
CC(C)c1nc(SCC(=O)N2CCCc3ccccc32)c2c(=O)n(C)c(=O)n(C)c2n1 was read as KCNQ2 block inactive and KCNQ2 enhance 0.99.
CCc1nc(SCC(=O)Nc2cc(C)ccc2OC)c2c(C)c(C)sc2n1 was read as KCNQ2 block -6.8*, KCNQ2 enhance -6.8, KCNQ2 inh conf inactive, KCNQ1 spec inactive and CHO Tl ctr inactive.
Screening O=C(Nc1ccc(F)cc1)NC1CCCCCCC1 returned KCNQ2 block inactive and KCNQ2 enhance 1.1.
Screening O=C(NCCCN1CCCC1=O)c1cc(-c2ccc3c(c2)OCO3)nc2ccccc12 returned KCNQ2 block inactive.
Cc1ccc(C(O)(c2ccccc2)c2ccccc2C(C)N(C)C)c(C)c1 (configuration not stated) was read as KCNQ2 block -8.9*, KCNQ2 enhance -8.9, KCNQ2 inh conf -31%*, KCNQ1 spec inactive, CHO Tl ctr inactive and KCNQ2 patch conf active.
`Cc1cc(C)c2sc(NC(=O)C3=COCCO3)nc2c1` gave KCNQ2 block inactive and KCNQ2 enhance 1.1.
COc1ccccc1-n1c(C)cc(C=O)c1C was read as KCNQ2 block inactive and KCNQ2 enhance 0.22.
For CCCN(CCC)CCNC(=O)c1cc2c(-c3ccc(Cl)cc3)nn(C)c2s1 the results were KCNQ2 block -7.3*, KCNQ2 enhance -7.3, KCNQ2 inh conf -34%*, KCNQ1 spec inactive, CHO Tl ctr inactive and KCNQ2 patch conf inactive.
CCOc1cc(-c2nccc3cc(OC)c(OC)cc23)cc(OCC)c1OCC was read as KCNQ2 block inactive.
Screening Cc1ccc(S(=O)(=O)c2c(C)nn(C(C)(C)C)c2OC(=O)C(C)C)cc1 returned KCNQ2 block inactive.
`COc1ccc(/C=N/NC(=O)c2cccnc2)cc1O` gave KCNQ2 block -7.2*, KCNQ2 enhance -7.2, KCNQ2 inh conf inactive, KCNQ1 spec inactive and CHO Tl ctr inactive.
`CCOCCCNC(=O)c1cc2c(s1)-c1ccccc1SC2` gave KCNQ2 block inactive and KCNQ2 enhance 0.75.
Screening O=C(N/N=C/c1ccccc1)c1ccc(OCc2ccccc2)cc1 returned KCNQ2 block inactive and KCNQ2 enhance 0.39.
Screening COCCCNC(=O)CSc1nc2ccccc2c(=O)n1CCCN1CCCCC1 returned KCNQ2 block inactive and KCNQ2 enhance 0.68.
For CC(C)C1=NN(C(=O)c2cccnc2)C(O)(C(F)(F)F)C1 (configuration not stated) the results were KCNQ2 block inactive and KCNQ2 enhance 0.87.
For O=C(COc1ccc(Br)cc1CNCCc1ccccc1)NCc1ccccc1 the results were KCNQ2 block -7.6*, KCNQ2 enhance -7.6, KCNQ2 inh conf -32%*, KCNQ1 spec inactive, CHO Tl ctr inactive and KCNQ2 patch conf active.
For N#C/C(=C\c1ccc(F)c(Br)c1)C(=O)NC1CC1 the results were KCNQ2 block inactive.
For Cc1ccc(C(=O)N/C(=C\c2ccc(-c3ccc(Cl)cc3)o2)C(=O)NCCCN(C)C)cc1 the results were KCNQ2 block -7.2*, KCNQ2 enhance -7.2, KCNQ2 inh conf -18%*, KCNQ1 spec inactive and CHO Tl ctr inactive.
For CC1CC(C)CN(C(=O)CNC(=O)c2ccc3ccccc3c2)C1 (configuration not stated) the results were KCNQ2 block inactive.
`Cc1ccccc1OCC(=O)Nc1ccccc1N1CCCCC1` gave KCNQ2 block -10*, KCNQ2 enhance -10, KCNQ2 inh conf -26%*, KCNQ1 spec inactive, CHO Tl ctr inactive and KCNQ2 patch conf active.
Screening CCOC(=O)c1cc(C)sc1N1C(=O)C2C3C=CC(C3)C2C1=O (configuration not stated) returned KCNQ2 block inactive and KCNQ2 enhance 0.28.
For Cc1cc(C)n(-c2nc3ccccc3nc2N2CCCC2)n1 the results were KCNQ2 block inactive.
Cc1noc(C)c1COc1ccc(C(=O)NCc2ccccn2)cc1 was read as KCNQ2 block inactive.
Screening CC1=CC(C)[C@@H]2COC(c3ccc(O)cc3)[C@H]1C2C (some centres not stated) returned KCNQ2 block inactive.
Screening COc1ccc(CNC(=O)COC(=O)CC2CCCC2)cc1 returned KCNQ2 block inactive.
Cc1ccc(-c2csc(NC(=O)CN3CC(C)OC(C)C3)n2)cc1 (configuration not stated) was read as KCNQ2 block inactive and KCNQ2 enhance 0.02.
For COc1ccc(NS(=O)(=O)c2cccc(C(=O)OCC(=O)N3CCN(c4ccc(OC)cc4)CC3)c2)cc1 the results were KCNQ2 block inactive and KCNQ2 enhance 0.98.
`COc1ccc(-c2cc(C(=O)N3CCOCC3)c3cc(C)ccc3n2)cc1` gave KCNQ2 block -7.2*, KCNQ2 enhance -7.2, KCNQ2 inh conf -31%*, KCNQ1 spec inactive, CHO Tl ctr inactive and KCNQ2 patch conf active.
COc1ccccc1/C=C/C(=O)OCC(=O)Nc1ccccc1Sc1ccccc1 was read as KCNQ2 block -6.8*, KCNQ2 enhance -6.8, KCNQ2 inh conf -30%*, KCNQ1 spec inactive, CHO Tl ctr inactive and KCNQ2 patch conf inactive.
Screening O=C(OCc1nnc(-c2ccc(Cl)cc2)o1)c1ccncc1 returned KCNQ2 block inactive.
Cc1ccc2c(c1)c(CC(=O)Nc1ccc(F)cc1)c(C(=O)O)n2C was read as KCNQ2 block inactive.
For CCOC(=O)c1c(C)n(C)c2ccc(OCC(O)CNC(CC)CO)cc12 (configuration not stated) the results were KCNQ2 block inactive and KCNQ2 enhance 1.2.
For CCOC(=O)c1c(-c2ccccc2)csc1NC(=O)CSc1ccccc1 the results were KCNQ2 block -8.2*, KCNQ2 enhance -8.2, KCNQ2 inh conf -38%*, KCNQ1 spec -27%*, CHO Tl ctr inactive and KCNQ2 patch conf inactive.
`CSCCCN1CCC(n2nccc2NC(=O)CCCc2ccccc2)CC1` gave KCNQ2 block inactive.
